Data on 36 molecules can be found in PubChem BioAssay.

The experiment is described as follows: stimulators of nuclear beta-catenin in C2C12, primary screen, imaging, WNT3A-conditioned medium, mouse C2C12, NPC library (AID 1117326). Note: reference of the scale not given here. Conditions: stronger effect = higher value.

The source made the active and inactive calls. Cut-off read from the data, not from the text of the source: active = nuclear beta-catenin stimulation mostly above about 4.2% (no sharp cut-off); inactive = mostly below about 10%.

Regarding `Cc1nc(N)nc(N)c1-c1ccc(Cl)c(Cl)c1`, the nuclear beta-catenin stimulation was 42.9% (active) (at 10 µM) and 55.1% (stimulation, at 2 µM).

Regarding `O=C(CCCN1CCN(c2ccccn2)CC1)c1ccc(F)cc1`, the nuclear beta-catenin stimulation is 0.1% (inactive) (at 10 µM) and -1% (stimulation, at 2 µM).

With `NCCCC[C@H](N[C@@H](CCc1ccccc1)C(=O)O)C(=O)N1CCC[C@H]1C(=O)O`, the nuclear beta-catenin stimulation (at 10 µM) was 0.4% (inactive) and the nuclear beta-catenin stimulation (stimulation, at 2 µM) was 0.9%.

As for `CCOc1ccc2nc3cc(N)ccc3c(N)c2c1`, the nuclear beta-catenin stimulation is 9.5% (inactive) (at 10 µM) and 0.7% (stimulation, at 2 µM).

As to `O=c1[nH]cnc2nc[nH]c12`, the nuclear beta-catenin stimulation is, setting by setting: (at 10 µM) -0.2% (inactive); (stimulation, at 2 µM) 1.5%.

On to `COC(=O)[C@@H](N)CS`, for which the nuclear beta-catenin stimulation by setting is: (at 10 µM) -1.4% (inactive); (stimulation, at 2 µM) 2.3%.

Turning to `CS(=O)(=O)c1ccc([C@@H](O)[C@@H](CO)NC(=O)C(Cl)Cl)cc1`, the nuclear beta-catenin stimulation is, setting by setting: (at 10 µM) 2.7% (inactive); (stimulation, at 2 µM) 2.3%.

Regarding `Cc1cccc(C(=O)O)c1O`, the nuclear beta-catenin stimulation (at 10 µM) is 0% (inactive) and the nuclear beta-catenin stimulation (stimulation, at 2 µM) is 0.4%.

Turning to `O=C(O)[C@@H](O)[C@H](O)[C@H](O)[C@@H](O)C(=O)O`, the nuclear beta-catenin stimulation is -1.3% (inactive) (at 10 µM) and -0.3% (stimulation, at 2 µM).

For `CC1=C(C(=O)O)N2C(=O)[C@@H](NC(=O)[C@H](N)C3=CCC=CC3)[C@H]2SC1`, the nuclear beta-catenin stimulation (at 10 µM) is -1.1% (inactive) and the nuclear beta-catenin stimulation (stimulation, at 2 µM) was -2.4%.

`CCN(CC)CCNC(=O)COc1ccc(OC)cc1`: the nuclear beta-catenin stimulation was 0.5% (inactive) (at 10 µM) and 1.9% (stimulation, at 2 µM).

On to `CC(=O)OCC(=O)[C@@]1(O)[C@H](OC(C)=O)C[C@H]2[C@@H]3CCC4=CC(=O)C=C[C@]4(C)[C@@]3(F)[C@@H](O)C[C@@]21C`, for which the nuclear beta-catenin stimulation is, setting by setting: (at 10 µM) 0.9% (inactive); (stimulation, at 2 µM) 1.1%.

As for `Cc1cccc(N(C)C(=S)Oc2ccc3ccccc3c2)c1`, the nuclear beta-catenin stimulation is, setting by setting: (at 10 µM) -0.1% (inactive); (stimulation, at 2 µM) 1.3%.

Consider `O=c1[nH]cnc2c1ncn2[C@@H]1O[C@H](CO)[C@@H](O)[C@H]1O`, for which the nuclear beta-catenin stimulation is -1% (inactive) (at 10 µM) and 3.1% (stimulation, at 2 µM).

Regarding `C[N+]1(C)[C@@H]2CC(OC(=O)[C@H](CO)c3ccccc3)C[C@H]1[C@@H]1O[C@@H]12` (some centres not stated), the nuclear beta-catenin stimulation was 1.5% (inactive) (at 10 µM) and 0.9% (stimulation, at 2 µM).

For `CCOc1ccc(NC(C)=O)cc1`, the nuclear beta-catenin stimulation by setting is: (at 10 µM) -0.6% (inactive); (stimulation, at 2 µM) -0.9%.

For the molecule `CCCCCCCCNC(C)C(O)c1ccc(SC(C)C)cc1` (configuration not stated), the nuclear beta-catenin stimulation reads like this: (at 10 µM) -5.4% (inactive); (stimulation, at 2 µM) 1.4%.

For the molecule `CCOC(=O)[C@H](CCc1ccccc1)N[C@@H](C)C(=O)N1CCC[C@H]1C(=O)O`, the nuclear beta-catenin stimulation is 4.4% (inactive) (at 10 µM) and 1.5% (stimulation, at 2 µM).

In the case of `CC(=O)Nc1cccc(O)c1`, the nuclear beta-catenin stimulation by setting is: (at 10 µM) -0.7% (inactive); (stimulation, at 2 µM) 2.5%.

For the molecule `CC(=O)O[C@]1(C(C)=O)CC[C@H]2[C@@H]3C=C(Cl)C4=CC(=O)CC[C@]4(C)[C@H]3CC[C@@]21C`, the nuclear beta-catenin stimulation reads like this: (at 10 µM) 1.1% (inactive); (stimulation, at 2 µM) -0.3%.

For the molecule `CO[C@]12C[C@@H](COC(=O)c3cncc(Br)c3)CN(C)[C@@H]1Cc1cn(C)c3cccc2c13`, the nuclear beta-catenin stimulation was 0.8% (inactive) (at 10 µM) and 2.5% (stimulation, at 2 µM).

`NS(=O)(=O)c1cc2c(cc1Cl)NC(C(Cl)Cl)NS2(=O)=O` (configuration not stated): the nuclear beta-catenin stimulation is, setting by setting: (at 10 µM) -0.1% (inactive); (stimulation, at 2 µM) -0.1%.

On to `Nc1c(Br)cc(Br)cc1CNC1CCC(O)CC1` (configuration not stated), for which the nuclear beta-catenin stimulation by setting is: (at 10 µM) 1.6% (inactive); (stimulation, at 2 µM) 0.3%.

For `CC(C)(Sc1cc(C(C)(C)C)c(O)c(C(C)(C)C)c1)Sc1cc(C(C)(C)C)c(O)c(C(C)(C)C)c1`, the nuclear beta-catenin stimulation runs as follows: (at 10 µM) 4.3% (inactive); (stimulation, at 2 µM) 6%.

In the case of `Cc1ccc(C(=O)c2ccc(CC(=O)O)n2C)cc1`, the nuclear beta-catenin stimulation reads like this: (at 10 µM) 5.9% (inactive); (stimulation, at 2 µM) 3.5%.

In the case of `C[C@@H]1CC[C@@]2(OC1)O[C@H]1C[C@H]3[C@@H]4CC[C@H]5C[C@@H](O)CC[C@]5(C)[C@H]4CC(=O)[C@]3(C)[C@H]1[C@@H]2C`, the nuclear beta-catenin stimulation by setting is: (at 10 µM) 6.5% (inactive); (stimulation, at 2 µM) 4.8%.

For the molecule `O=C(Nc1cccc(C2=NCCN2)c1)Nc1cccc(C2=NCCN2)c1`, the nuclear beta-catenin stimulation is 1.5% (inactive) (at 10 µM) and 4.9% (stimulation, at 2 µM).

As for `Cc1cc(-c2ccccc2)nnc1NCCN1CCOCC1`, the nuclear beta-catenin stimulation is, setting by setting: (at 10 µM) 1.4% (inactive); (stimulation, at 2 µM) 0.5%.

For the molecule `CCN(CC)C(=O)N1CCN(C)CC1`, the nuclear beta-catenin stimulation runs as follows: (at 10 µM) -0.1% (inactive); (stimulation, at 2 µM) 0.2%.

As for `Cc1nc2n(c(=O)c1CCN1CCC(c3noc4cc(F)ccc34)CC1)CCC[C@H]2O`, the nuclear beta-catenin stimulation by setting is: (at 10 µM) 0% (inactive); (stimulation, at 2 µM) -0.1%.

Consider `C1CCC(C(CC2CCCCN2)C2CCCCC2)CC1` (configuration not stated), for which the nuclear beta-catenin stimulation runs as follows: (at 10 µM) 22.1% (inactive); (stimulation, at 2 µM) 1.1%.

With `Cc1c(Cl)cccc1Nc1ccccc1C(=O)O`, the nuclear beta-catenin stimulation is 1.9% (inactive) (at 10 µM) and 1.6% (stimulation, at 2 µM).

On to `Cc1cc(C2CCCCC2)n(O)c(=O)c1`, for which the nuclear beta-catenin stimulation was 64.4% (active) (at 10 µM) and 14.3% (stimulation, at 2 µM).

`O=c1cc(CO)occ1O`: the nuclear beta-catenin stimulation reads like this: (at 10 µM) 2.6% (inactive); (stimulation, at 2 µM) 0.4%.

Turning to `CC/C(=C(/CC)c1ccc(O)cc1)c1ccc(O)cc1`, the nuclear beta-catenin stimulation reads like this: (at 10 µM) 21.1% (inactive); (stimulation, at 2 µM) -0.2%.

With `CCN(CC)CCOC(=O)C(Cc1cccc2ccccc12)CC1CCCO1` (configuration not stated), the nuclear beta-catenin stimulation was 0.6% (inactive) (at 10 µM) and 0.5% (stimulation, at 2 µM).
